Source: PMC5540273 (PLoS ONE, 2017)

Assays:
AAK1 = conditions: concentration: 1 μM, replicates: in singlicate; n = 1
ABL1-nonphosphorylated = conditions: concentration: 1 μM, replicates: in singlicate; n = 1
ABL1-phosphorylated = conditions: concentration: 1 μM, replicates: in singlicate; n = 1
ABL2 = conditions: concentration: 1 μM, replicates: in singlicate; n = 1
ACVR1B = conditions: concentration: 1 μM, replicates: in singlicate; n = 1
ACVR1 = conditions: concentration: 1 μM, replicates: in singlicate; n = 1
ACVR2A = conditions: concentration: 1 μM, replicates: in singlicate; n = 1
ACVR2B = conditions: concentration: 1 μM, replicates: in singlicate; n = 1
ACVRL1 = conditions: concentration: 1 μM, replicates: in singlicate; n = 1
ADCK3 = test system: T1, ADCK3; conditions: concentration: 1 μM, replicates: in singlicate; n = 1
T1 construct: gene CABC1

ADCK4 = conditions: concentration: 1 μM, replicates: in singlicate; n = 1
AKT1 = conditions: concentration: 1 μM, replicates: in singlicate; n = 1
AKT2 = conditions: concentration: 1 μM, replicates: in singlicate; n = 1
AKT3 = conditions: concentration: 1 μM, replicates: in singlicate; n = 1
ALK = conditions: concentration: 1 μM, replicates: in singlicate; n = 1
AMPK-alpha1 = test system: T2, AMPK-alpha1; conditions: concentration: 1 μM, replicates: in singlicate; n = 1
T2 construct: gene PRKAA1

AMPK-alpha2 = test system: T3, AMPK-alpha2; conditions: concentration: 1 μM, replicates: in singlicate; n = 1
T3 construct: gene PRKAA2

p38-alpha = test system: T4, p38-alpha;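 note: kd values determined as follow-up on hits from a single-replicate KINOMEscan panel screen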
T4 construct: gene MAPK14
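Throughout, for %Inh: KINOMEscan kinase panel screen.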

SMILES | %Inh (AAK1) [%] | %Inh (ABL1-nonphosphorylated) [%] | %Inh (ABL1-phosphorylated) [%] | %Inh (ABL2) [%] | %Inh (ACVR1B) [%] | %Inh (ACVR1) [%] | %Inh (ACVR2A) [%] | %Inh (ACVR2B) [%] | %Inh (ACVRL1) [%] | %Inh (ADCK3) [%] | %Inh (ADCK4) [%] | %Inh (AKT1) [%] | %Inh (AKT2) [%] | %Inh (AKT3) [%] | %Inh (ALK) [%] | %Inh (AMPK-alpha1) [%] | %Inh (AMPK-alpha2) [%] | Kd (p38-alpha) [nM]
Cc1cc(N2Cc3ccccc3C2)nc(Nc2ccc(S(=O)(=O)N3CCOCC3)cc2)n1.Cl [GSK1669917] | 1 | 0 | 0 | 0 | 0 | 2 | 0 | 0 | 0 | 7 | 8 | 96.3 | 0 | 0 | 5 | 0 | 16 | 
COc1ccccc1-c1ccc2c(NC(=O)C3CC3)n[nH]c2n1 [SB-711239] | 9 | 0 | 88 | 0 | 18 | 0 | 29 | 52 | 0 | 11 | 19 | 0 | 2 | 3 | 18 | 5 | 13 | 
O=C(Nc1ccccc1)Nc1cccc(Oc2ccc3nccn3n2)c1 | 0 | 89 | 6 | 31 | 0 | 0 | 0 | 6 | 0 | 5 | 18 | 32 | 0 | 20 | 17 | 11 | 0 | 
COc1cccc(-c2cc(-c3c[nH]nc3-c3ccccn3)ccn2)c1 [GW680338] | 4 | 0 | 3 | 0 | 50 | 24 | 9 | 18 | 0 | 25 | 26 | 0 | 0 | 0 | 34 | 7 | 0 | 
Cc1ccc(-c2cc(-c3c[nH]nc3-c3ccccn3)ccn2)cc1 [GW684088] | 22 | 35 | 21 | 0 | 65 | 29 | 0 | 49 | 0 | 22 | 37 | 0 | 0 | 0 | 16 | 0 | 0 | 
Cc1cccc(-c2nc(Nc3ccncc3)c3ccccc3n2)n1 [GW855857] | 2 | 39 | 28 | 22 | 94.3 | 15 | 24 | 36 | 65 | 27 | 0 | 20 | 0 | 0 | 0 | 0 | 12 | 
COc1cc(Nc2nccc(N3CCC(NC(=O)Nc4cc(C)ccc4C)C3)n2)cc(OC)c1OC (stereo not shown) [GSK1379762] | 46 | 0 | 0 | 22 | 0 | 12 | 0 | 0 | 0 | 30 | 49 | 0 | 0 | 0 | 45 | 0 | 22 | 
Cc1ccc(C(=O)Nc2ccc(Nc3ccnc4cc(-c5ccccn5)ccc34)cc2O)cc1.Cl [GW440146] | 4 | 68 | 31 | 18 | 0 | 0 | 0 | 25 | 0 | 0 | 0 | 0 | 19 | 0 | 27 | 4 | 15 | 
Cc1ccc(NC(=O)Nc2cccc(Cl)c2)cc1-c1ccc(C(=O)Nc2ccncc2)cc1 [GSK1398468] | 37 | 0 | 1 | 17 | 0 | 0 | 0 | 1 | 0 | 5 | 34 | 0 | 8 | 0 | 20 | 7 | 13 | 
Nc1ncnc2[nH]c(-c3ccccc3)nc12 [AH5015] | 0 | 7 | 44 | 19 | 0 | 37 | 7 | 0 | 0 | 25 | 12 | 0 | 9 | 0 | 33 | 2 | 17 | 
Cn1ccc2ncnc(Oc3ccc(Nc4nc5ccccc5[nH]4)cc3)c21 | 21 | 45 | 2 | 4 | 0 | 0 | 10 | 0 | 0 | 0 | 0 | 0 | 16 | 0 | 0 | 7 | 0 | 
COc1ccccc1CNC(=O)c1cc(C(=O)c2ccccc2C)c[nH]1 [GSK364507] | 2 | 0 | 0 | 21 | 0 | 0 | 0 | 0 | 0 | 13 | 34 | 0 | 17 | 0 | 21 | 0 | 0 | 270
